Assay results from PubChem BioAssay (NCATS).
Records with an inconclusive call do not appear. Active and inactive are the calls of the source. Calls follow the shape of the dose curve; as a rule, active = well fitted cell-killing curve with a large enough effect; inconclusive = small, poorly fitted or top-dose-only effect, or effect the other way; inactive = no such curve, though single readings can be large or run the other way.

Test: Quantitative High-Throughput drug screen in 47 multiple myeloma cell lines against the NCATS MIPE library collection: OCIMY7_PLB cell viability assay (AID 1918987); also: nearly all actives have a fitted effect of over 65% in size
Details: OCI-MY7 myeloma viability, CellTiter-Glo ATP, 48 h; series mostly up to 45.8 µM; viability (% of DMSO): at the top concentration
Description: PI: Beverly A. Mock Ph.D.
Laboratory of Cancer Biology and Genetics,
Center for Cancer Research, National Cancer Institute,
National Institute of Health, Bethesda, Maryland
Drug resistance and disease progression are common in multiple myeloma (MM) patients, underscoring the need for new therapeutic combinations. […] We hypothesized that effective combinations would reduce MYC expression and enhance p16 activity. […] These preclinical data identify potentially useful drug combinations for evaluation in drug-resistant MM and reveal potential mechanisms of combined drug sensitivity.
Described herein is the primary MIPE qHTS used to cherrypick compounds. Validated compounds were then further tested for potential synergistic activiy.
[1] Peat TJ, Gaikwad SM, Dubois W, Gyabaah-Kessie N, Zhang S, Gorjifard S, Phyo Z, Andres M, Hughitt VK, Simpson RM, Miller MA, Girvin AT, Taylor A, Williams D, D'Antonio N, Zhang Y, Rajagopalan A, Flietner E, Wilson K, Zhang X, Shinn P, Klumpp-Thomas C, McKnight C, Itkin Z, Chen L, Kazandijian D, Zhang J, Michalowski AM, Simmons JK, Keats J, Thomas CJ, Mock BA. Drug combinations identified by high-throughput screening promote cell cycle transition and upregulate Smad pathways in myeloma. Cancer Lett. 2023 Aug 1;568:216284. doi: 10.1016/j.canlet.2023.216284. Epub 2023 Jun 24. PMID: 37356470; PMCID: PMC10408729.
SEQUENCE No. (e.g., 1, 2, 3, etc.); […] (e.g., Cells, Incubation, Reagent, etc.); VALUE and DESCRIPTION.
1; Cells; 5 uL; white, solid bottom 1536-well Greiner assay plate.
2; Compounds; 23 nL; Kalypsis pin tool (Wako USA) equipped with a 1536-well pin head to transfer to the assay plates.
3; Incubation; 48 hours; 37C incubation.
4; Reagent;5uL; CellTiter Glo (Promega).
5; Detector; 425V; Luminescence; Viewlux PerkinElmer.
NOTES (numbers refer to Sequence numbers above)
1. The cell-based screening methods employed in this study were like those previously published. Briefly, the corresponding myeloma cell lines were screened in 1,536-well plates with 500 cells, 5-uL per well for inhibition of cell viability (assessed by measuring ATP levels with CellTiterGlo).
2. NCATS MIPE 4.0 library of approved and investigational drugs were added using the Kalypsis pin tool. Wells treated with DMSO only for 100% viability and media only for 0% viability were used as controls.
3. The assay plates were covered and incubated for 48 hours in a 37C, 5% CO2 incubator with controlled humidity.
4. After 48 hours, CellTilter-GloTM luminescent substrate mix (Promega) reagent was added to the assay plate and plates we incubated for 5 min at room temperature.
5. Signal was measured as median relative luminescence units on a ViewLux (PerkinElmer) multiplate reader.
[1] Heske CM, Davis MI, Baumgart JT, Wilson K, Gormally MV, Chen L, Zhang X, Ceribelli M, Duveau DY, Guha R, Ferrer M, Arnaldez FI, Ji J, Tran HL, Zhang Y, Mendoza A, Helman LJ, Thomas CJ. Matrix Screen Identifies Synergistic Combination of PARP Inhibitors and Nicotinamide Phosphoribosyltransferase (NAMPT) Inhibitors in Ewing Sarcoma. Clin Cancer Res. 2017 Dec 1;23(23):7301-7311. doi: 10.1158/1078-0432.CCR-17-1121. Epub 2017 Sep 12. PMID: 28899971; PMCID: PMC6636827.
Potency is read from the fitted curve at half-maximal effect.

Compound | Potency | viability (% of DMSO)
Cc1cc2c(C(C)C)c(O)c(O)c(C=O)c2c(O)c1-c1c(C)cc2c(C(C)C)c(O)c(O)c(C=O)c2c1O | 8.33 µM (active) | –
O=c1[nH]cnc2[nH]ncc12 | – | 114% (inactive)
Nc1nc2ccc(OC(F)(F)F)cc2s1 | – | 136% (inactive)
CN(C)C(=O)c1ccc(S(=O)(=O)c2ccc(NC(=O)[C@@](C)(O)C(F)(F)F)c(Cl)c2)cc1 | 11.8 µM (active) | –
O=C1CCCC2=C1C(c1[nH]ncc1Cl)N=C(Nc1nc3ccccc3o1)N2 (stereo not given) | 8.33 µM (active) | –
CCC(C)n1ncn(-c2ccc(N3CCN(c4ccc(OC[C@H]5CO[C@](Cn6cncn6)(c6ccc(Cl)cc6Cl)O5)cc4)CC3)cc2)c1=O (stereo not given in full) | – | 142% (inactive)
CN1CCN(CCCN2c3ccccc3Sc3ccc(C(F)(F)F)cc32)CC1 | 5.9 µM (active) | –
OCCn1cc(-c2cnc3nnn(Cc4ccc5ncccc5c4)c3n2)cn1 | – | 128% (inactive)
COc1ccc(-c2ccc3c(N4CCOC[C@H]4C)nc(N4CCOC[C@H]4C)nc3n2)cc1CO | 0.209 µM (active) | –
Cc1csc(NC(=O)c2sc3nc4c(c(C(F)(F)F)c3c2N)CCC4)n1 | 2.35 µM (active) | –
Cc1ccnc(NS(=O)(=O)c2ccc(NC(=O)Nc3ccc(S(=O)(=O)Nc4nccc(C)n4)cc3)cc2)n1 | 23.5 µM (active) | –
CCN(CC)CCCC(C)Nc1nc(C)cc(Nc2ccc3nc(C)cc(N)c3c2)n1 (stereo not given) | 8.33 µM (active) | –
CCOC(=O)C1=C[C@]2(CC)CCCN3CCc4c(n1c1ccccc41)[C@@H]32 | 9.35 µM (active) | –
CO[C@@H]1[C@H](N(C)C(=O)c2ccccc2)C[C@H]2O[C@]1(C)n1c3ccccc3c3c4c(c5c6ccccc6n2c5c31)C(=O)NC4 | 0.235 µM (active) | –
COc1ccc(CC2=NN3C([C@@H](CCc4ccccc4)[C@@H](C)O)=NC(C)C3C(=O)N2)cc1OC (stereo not given in full) | – | 160% (inactive)
COc1ccc([C@@H]2CC(=O)c3c(O)cc(O[C@@H]4O[C@H](CO[C@@H]5O[C@@H](C)[C@H](O)[C@@H](O)[C@@H]5O)[C@@H](O)[C@H](O)[C@@H]4O)cc3O2)cc1O | 6.62 µM (active) | –
Fc1ccc(Cl)cc1-c1nc(Nc2ccncc2)c2nccnc2n1 | – | 180% (inactive)
CC(C=CC1=C(C)CCCC1(C)C)=CC=CC(C)=CC(=O)O | 2.64 µM (active) | –
CC(C)C[C@H](NC(=O)[C@@H](O)[C@H](N)Cc1ccccc1)C(=O)O | 20.9 µM (active) | –
CN(C(=O)c1ccc(F)cc1C(F)(F)F)C1CCN(c2nnc(-c3ccnn3C)c3ccccc23)CC1 | 0.372 µM (active) | –

Compound | Potency | viability (% of DMSO)
CN[C@@H](C)C(=O)N[C@H]1CCCC[C@H]2CC[C@@H](C(=O)N[C@@H](c3ccccc3)c3cn(CCCCc4ccc(CCCCn5cc([C@@H](NC(=O)[C@@H]6CC[C@@H]7CCCC[C@H](NC(=O)[C@H](C)NC)C(=O)N76)c6ccccc6)nn5)cc4)nn3)N2C1=O | 0.001 µM (active) | –
CS(=O)(=O)c1cccc(CNc2nc(Nc3ccc4c(c3)CCC(=O)N4)ncc2C(F)(F)F)c1 | 14.8 µM (active) | –
COc1cc(F)c(F)c(Nc2ccc(I)cc2F)c1NS(=O)(=O)C1(C[C@H](O)CO)CC1 | 16.6 µM (active) | –
O=c1ncn2nc(Sc3ccc(F)cc3F)ccc2c1-c1c(Cl)cccc1Cl | 16.6 µM (active) | –
Cc1cc(-c2ccc(CC(=O)Nc3ccc(-c4cccnc4)cc3)cc2)ccn1 | 23.5 µM (active) | –
CC1(C)CNc2cc(NC(=O)c3cccnc3NCc3ccncc3)ccc21 | 0.372 µM (active) | –
COc1ccc2c3n(c(=NC(=O)c4cccnc4)nc2c1OC)CCN3 | 0.0743 µM (active) | –
CC(C)(Sc1ccc(CCN(CCCCC2CCCCC2)C(=O)NC2CCCCC2)cc1)C(=O)O | 14.8 µM (active) | –
N=c1nc(N2CCCCC2)cc(N)n1O | 37.2 µM (active) | –
COc1ccc2nc(S(=O)Cc3ncc(C)c(OC)c3C)[nH]c2c1 (stereo not given) | 16.6 µM (active) | –
Nc1nc2[nH]cc(CCc3ccc(C(=O)N[C@@H](CCC(=O)O)C(=O)O)cc3)c2c(=O)[nH]1 | – | 179% (inactive)
Cc1cc([C@@H](C)Nc2ccccc2C(=O)O)c2nc(N3CCOCC3)cc(=O)n2c1 | 2.15 µM (active) | –
N#CC[C@H](C1CCCC1)n1cc(-c2ncnc3[nH]ccc23)cn1 | 18.7 µM (active) | –
CNC(=O)c1ccc(C)c(-n2c(C)cc(OCc3ccc(F)cc3F)c(Br)c2=O)c1 | 8.33 µM (active) | –
CC[C@H](Nc1ncnc2nc[nH]c12)c1nc2cccc(F)c2c(=O)n1-c1ccccc1 | 4.69 µM (active) | –
CCOc1cc(N2CCC(O)CC2)ccc1Nc1ncc2c(n1)N(C)c1ccccc1C(=O)N2C | 6.62 µM (active) | –
CCc1cncnc1N1CCN(Cc2nc3ccc(C(F)(F)F)cc3[nH]2)CC1 | 23.5 µM (active) | –
CC1(C)SCCN(S(=O)(=O)c2ccc(OCC#CCO)cc2)[C@@H]1C(=O)NO | 5.26 µM (active) | –
Cc1ccc(-n2nc(C(C)(C)C)cc2NC(=O)Nc2ccc(OCCN3CCOCC3)c3ccccc23)cc1 | 2.96 µM (active) | –
Cc1c(CN2CCN(C(=O)C(C)C)CC2)sc2c(N3CCOCC3)nc(-c3cnc(N)nc3)nc12 | 1.66 µM (active) | –
